Screening results: PubChem BioAssay, National Center for Advancing Translational Sciences (NCATS)
TrxR1 inh – blocks rat thioredoxin reductase 1; AID 588453; Potency, µM (series often up to 114 µM), without a hit: top-dose activity change, negative = inhibition, hits mostly inhibitors; recombinant rTrxR1, NADPH fluorescence consumption, selenite substrate; O89049; 1% of 390,000 active; also: nearly all actives have a fitted effect of over 65% in size
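Rat TrxR1 (90 nM in the dispensed reagent) was pre-reduced with 400 uM NADPH for 5 min at room temperature, then incubated with compound for 15 min. After 400 uM selenite was added, NADPH fluorescence (Ex 340/Em 450 nm) was followed for 8 min.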
Sfp PPTase inh – blocks B. subtilis Sfp PPTase activity; Potency, µM, inactives show largest response in the series, negative = inhibition, most hits filed as inhibitors; 3.5% of 310,000 active; Q9F4F7; Biochemical Sfp PPTase activity, qHTS;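 also: the enzyme is Sfp with the accession as filed and its product quenches rhodamine fluorescence; 0% = enzyme reaction without inhibitor and -100% = no enzyme wells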
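Fluorescence-quenching assay: 15 nM Sfp-PPTase preincubated 15 min at room temperature with compound, then 5 uM rhodamine-CoA and 12.5 uM BHQ-2-labelled YbbR peptide added. Fluorescence (ex 525/em 598 nm) read at start and after 30 min; difference gives rate.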
GCN5L2 inh – GCN5L2 (KAT2A) acetyltransferase inhibition. Q92830. GCN5L2 HAT assay, ThioGlo1 CoA-SH fluorescence. Potency, µM (top dose mostly 58.9 µM), inactives show at the top dose activity change, negative = inhibition, hits mostly inhibitors. 0.21% of 390,000 active
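Titration-based screen in which CoA formation is detected via maleimide probe ThioGlo1 (50uM) turning fluorescent on thiol reaction; substrates H3(1-25) 75uM and acetyl-CoA 70uM, GCN5L2 20nM, 20 min incubation at room temperature.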
TrxR1 substrate – rat thioredoxin reductase 1 substrate activity | O89049 | purified TrxR1 substrate turnover, NADPH consumption readout | Potency, µM (titrated, usually from 114 µM), for inactives: at the top dose activity change, negative = substrate turnover | 0.01% of 390,000 active | AID 588456; also: nearly all actives have a fitted effect of over 50% in size
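Rat TrxR1, dispensed at 90 nM, was prereduced with 400 uM NADPH (final) for 5 min at ~22 deg C, then incubated with compound 15 min before 400 uM selenite. A first-read NADPH fluorescence drop versus no-compound background flagged substrates.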
GLS inh – inhibitors of human glutaminase (GLS); O94925; GLS enzymatic activity, qHTS titration; Potency, µM (titrated, usually from 45.5 µM), for the others: top-dose activity change, negative = inhibition, hits mostly inhibitors; 0.21% of 410,000 active; AID 624170
Target sequence (O94925 whole entry, looked up): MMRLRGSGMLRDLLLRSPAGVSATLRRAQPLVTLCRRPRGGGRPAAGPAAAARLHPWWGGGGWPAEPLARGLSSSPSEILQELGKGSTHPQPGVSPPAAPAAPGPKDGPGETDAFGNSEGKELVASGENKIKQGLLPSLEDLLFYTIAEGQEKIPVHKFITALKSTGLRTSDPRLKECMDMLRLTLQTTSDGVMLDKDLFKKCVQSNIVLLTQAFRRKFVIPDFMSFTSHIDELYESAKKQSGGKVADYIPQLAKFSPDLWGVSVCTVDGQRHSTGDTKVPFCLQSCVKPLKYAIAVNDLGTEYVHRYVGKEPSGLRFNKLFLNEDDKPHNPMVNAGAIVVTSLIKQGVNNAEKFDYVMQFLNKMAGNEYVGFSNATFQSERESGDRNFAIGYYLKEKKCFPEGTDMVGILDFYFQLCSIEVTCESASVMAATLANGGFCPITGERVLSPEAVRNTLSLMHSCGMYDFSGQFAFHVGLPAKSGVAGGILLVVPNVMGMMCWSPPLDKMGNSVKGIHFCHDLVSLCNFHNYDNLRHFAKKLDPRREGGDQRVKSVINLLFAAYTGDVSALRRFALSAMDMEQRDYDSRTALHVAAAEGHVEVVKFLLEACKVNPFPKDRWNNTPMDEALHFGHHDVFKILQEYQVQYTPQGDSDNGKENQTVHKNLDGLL
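hKGA in 45 mM KH2PO4 pH 8.2, 0.02% Tween-20 with pin-transferred compounds; 1 mM L-glutamine (stock) plus glutamate oxidase/HRP/Amplex Red coupling added. Fluorescence read initially and after 30 min at RT.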
VDR inh – blocks the human vitamin D receptor | P11473 | VDR-SRC2-3 peptide fluorescence polarization, 2 h | Potency, µM, inactives show max response, negative = inhibition, actives largely listed as inhibitors | 0.93% of 400,000 active
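After 23 nl compound addition and a short centrifugation, plates sat for 2 hours at ambient temperature; polarization of fluorescence then indicated loss of VDR binding to peptide SRC2-3.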
* = called active by the depositor; [ ] = another dose, or the depositor's remark. The list is not random: actives were taken first. Their share in the collection is about 3.8%. Calls follow the shape of the dose curve; as a rule, active = well fitted curve in the direction sought with a large enough effect; inconclusive = small, poorly fitted or top-dose-only effect, or another doubt; inactive = no such curve, though single readings can be large; an effect the other way counts as inactive or inconclusive. Unless noted, % is scaled to controls: 0 for no effect and ±100 for the full control effect; potency is read from the fitted curve at half-maximal effect.

`NC(=O)c1c(NC(=O)C2CC=CCC2C(=O)O)sc2c1CCCCC2` (stereo not drawn) gave TrxR1 inh 0.7%, Sfp PPTase inh 35.5µM*, GCN5L2 inh -22.7%, TrxR1 substrate 6.1%, GLS inh -23.2% and VDR inh 70.8µM*.
Cc1c(Cl)cnc(NC(=O)COC(=O)/C=C/c2ccco2)c1Cl was read as TrxR1 inh 15.8µM*, GCN5L2 inh inconclusive, TrxR1 substrate 0.4%, GLS inh inconclusive and VDR inh -22.5%.
Screening O=C(Nc1cc(OC(=O)C(F)(F)F)c2nonc2c1OC(=O)C(F)(F)F)C(F)(F)F returned TrxR1 inh inconclusive, TrxR1 substrate -18.5% and VDR inh inconclusive.
For CCOC(=O)/C=C1\Nc2ccccc2OC1=O the results were TrxR1 inh inconclusive, Sfp PPTase inh 50.1µM*, GCN5L2 inh 15.1%, TrxR1 substrate -7.7%, GLS inh 21.9% and VDR inh -6.6%.
CC(Nc1cc(N2CCN(S(C)(=O)=O)CC2)ccc1[N+](=O)[O-])c1ccccc1 (stereo not drawn) was read as TrxR1 inh 7.5%[57.1 µM], Sfp PPTase inh -1.8%, GCN5L2 inh -6.7%, TrxR1 substrate -11.9%, GLS inh -3.9% and VDR inh 5.6%.
CCOC1=C2[C@H](c3cccs3)N(S(=O)(=O)c3ccc(C)cc3)C[C@H]2n2c(=O)n(-c3ccccc3)c(=O)n2C1 was read as GLS inh 1.2%.
`Cc1[nH]c(=O)nc(NN=Cc2ccc(Cl)cc2)c1C(=O)Nc1ccc(Cl)cc1` gave TrxR1 inh -6.7%, TrxR1 substrate -10.7%, GLS inh -5.1% and VDR inh 4.4%.
Screening COc1ccc(Nc2nc(C(=O)NCc3ccco3)cs2)cc1 returned TrxR1 inh -6.9%, Sfp PPTase inh 1.8%, GCN5L2 inh -8.3%, TrxR1 substrate -7.7%, GLS inh 19.7% and VDR inh 2.0%.
For O=c1[nH]c(=S)n(-c2ccc(Br)cc2)c2ncccc12 the results were TrxR1 inh -0.9%, TrxR1 substrate 3.3%, GLS inh 2.1% and VDR inh -14.2%.
O=C(c1ccc(Br)cc1)N1CCN(Cc2ccccc2)CC1 was read as TrxR1 inh 5.9%[57.1 µM], Sfp PPTase inh 8.0%, GCN5L2 inh -9.1%, TrxR1 substrate 11.2%[57.1 µM], GLS inh 4.7% and VDR inh 0.7%.
`COc1cc(C(=O)Oc2c(Sc3ccccc3)c(C)nn2-c2ccccc2)cc(OC)c1OC` gave TrxR1 inh 32.5%, GCN5L2 inh -0.3%, TrxR1 substrate -3.7%[2.29 µM], GLS inh 20.8% and VDR inh inconclusive.
`CCOc1ccc(NC(=O)CN(C)C(=O)CCCNC(=O)c2ccc(Cl)cc2)cc1OCC` gave GLS inh -2.3%.
`O=C(CN1C(=O)/C(=C/c2c(F)cccc2Cl)Oc2ccccc21)NCc1ccco1` gave Sfp PPTase inh 39.8µM* and GCN5L2 inh -7.2%.
CC(C)CCNC(=O)c1cnn2c(C(F)(F)F)cc(-c3ccco3)nc12 was read as TrxR1 inh 7.08µM*, Sfp PPTase inh 50.1µM*, GCN5L2 inh -13.5%, TrxR1 substrate 12.5%, GLS inh 21.5% and VDR inh -15.2%.
For COC(=O)[C@@]1(Cc2ccc(F)cc2)[C@H]2c3cc(C(=O)N4CCCC4)n(CCN4CCNC4=O)c3C[C@H]2CN1C(=O)c1ccccc1 the results were GLS inh 2.7%.
For C=CCOc1ccc(/C=C2\SC(=S)N(C(C(=O)O)c3ccccc3)C2=O)cc1 (stereo not drawn) the results were TrxR1 inh 15.4%, Sfp PPTase inh -9.1%, GCN5L2 inh 0.3%, TrxR1 substrate -5.1%, GLS inh -0.6% and VDR inh 79.4µM*.
`Cc1cc2cc(CNC(=O)c3cccs3)ccc2n1C` gave TrxR1 inh 4.0%, Sfp PPTase inh 44.7µM*, GCN5L2 inh -7.1%, TrxR1 substrate -0.9%, GLS inh 3.2% and VDR inh -13.8%.
Screening CC(=O)C[C@@H](O)CC(=O)[C@H]1OC(=O)CCCCCc2ccccc21 returned TrxR1 inh 8.4%, GCN5L2 inh -1.7%, TrxR1 substrate 6.2%, GLS inh 0.3% and VDR inh -16.1%.
For COc1ccc(NC(=S)N2CCN(c3ncccn3)CC2)c(OC)c1 the results were TrxR1 inh 20.8%, Sfp PPTase inh 50.1µM*, GCN5L2 inh -7.4%, TrxR1 substrate 6.7%, GLS inh 26.6% and VDR inh -0.9%.
For Cc1ccccc1NS(=O)(=O)c1ccc(F)cc1 the results were TrxR1 inh -1.1%, Sfp PPTase inh 21.5%, GCN5L2 inh 1.2%, TrxR1 substrate -4.7%, GLS inh -6.0% and VDR inh -2.6%.
Screening CN(C)C(=O)c1ccc(-c2nc(N(C)Cc3ccco3)c3ccccc3n2)cc1 returned Sfp PPTase inh -8.7%, GCN5L2 inh -4.9% and VDR inh inconclusive.
`O=C(c1ccc(-c2ccc([N+](=O)[O-])cc2)o1)N1CCN(S(=O)(=O)c2cccs2)CC1` gave TrxR1 inh 44.7µM*, GCN5L2 inh -9.7%, TrxR1 substrate 5.4%, GLS inh 12.2% and VDR inh -2.4%.
CC(C)(C)N(NS(=O)(=O)c1ccc(F)cc1)c1ccccc1 was read as TrxR1 inh -2.9%[57.1 µM], Sfp PPTase inh -29.9%, GCN5L2 inh 0.4%, TrxR1 substrate 4.7%[57.1 µM], GLS inh -20.3% and VDR inh 44.7µM*.
Screening COc1cc(NC(=S)NCCN2CCOCC2)cc(OC)c1OC returned TrxR1 inh -16.6%, Sfp PPTase inh -4.6%, GCN5L2 inh -18.6%, TrxR1 substrate 0.1%, GLS inh 24.0% and VDR inh -19.8%.
Screening O=[N+]([O-])c1c(NCCCO)cc(SCc2ccco2)c2nonc12 returned TrxR1 inh 14.1µM*, Sfp PPTase inh 22.4µM*, GCN5L2 inh -6.2%, TrxR1 substrate -14.4%, GLS inh 2.3% and VDR inh -24.8%.
CN1CCc2c(sc(/N=C/c3cc(C(C)(C)C)ccc3O)c2C#N)C1 was read as TrxR1 inh 4.1%, Sfp PPTase inh 70.8µM*, GCN5L2 inh -6.2%, TrxR1 substrate -2.9%, GLS inh 0.4% and VDR inh 9.3%.
For COC(=O)Cc1c(C)c2ccc3c(c2oc1=O)CN(Cc1ccccc1OC)CO3 the results were TrxR1 inh 39.8µM*, GCN5L2 inh -19.8%, TrxR1 substrate inactive, GLS inh 11.4% and VDR inh 4.9%.
